Measurements published in the supplement of paper PMC4206461.

What follows are molecules tested on Pseudomonas aeruginosa PA14 dppBCDF deletion mutant (assay: respiration area under curve with compound as sole nitrogen source, 24 h (OmniLog AUC (arbitrary units)); higher = more respiration / better utilisation as nitrogen source, active = 2000 or more; extreme values may be limits of the assay).
Experimental: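 Biolog Phenotype MicroArray plates PM6-PM8: each di/tripeptide is the sole nitrogen source. Tetrazolium reduction was read in the OmniLog every 15 min for 24 h at 37°C and summarised as area under the respiration curve (arbitrary units). Values below 2000 count as no respiration. Strain is the dipeptide ABC transporter deletion mutant.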
`CSCCC(N)C(=O)NC(CCSC)C(=O)O` (stereo not given) (plate: PM7) was tested, and the “respiration area under curve” value was 0 (inactive).
With `N[C@@H](Cc1ccc(O)cc1)C(=O)N[C@@H](Cc1c[nH]c2ccccc12)C(=O)O` (plate: PM7) the “respiration area under curve” value was 1770 (inactive).
In the case of `NCC(=O)NCC(=O)O` (plate: PM6), the “respiration area under curve” value is reported as 98.5 (inactive).
For `N[C@@H](CCC(=O)O)C(=O)N[C@@H](Cc1c[nH]c2ccccc12)C(=O)O` (plate: PM6), the “respiration area under curve” value was 728 (inactive).
With `N[C@@H](Cc1ccccc1)C(=O)N1CCC[C@H]1C(=O)O` (plate: PM7) the “respiration area under curve” value was 1.5 (inactive).
In the case of `CC(C)[C@H](N)C(=O)N[C@@H](Cc1ccc(O)cc1)C(=O)O` (plate: PM7), the “respiration area under curve” value is reported as 3890 (active).
In the case of `CC(C)CC(N)C(=O)NC(Cc1c[nH]c2ccccc12)C(=O)O` (stereo not given) (plate: PM7), the “respiration area under curve” value is reported as 7610 (active).
With `CSCC[C@H](NC(=O)[C@@H](N)CO)C(=O)O` (plate: PM7) the “respiration area under curve” value was 88.8 (inactive).
In the case of `CC(C)C[C@H](NC(=O)[C@H](CC(C)C)NC(=O)[C@@H](N)CC(C)C)C(=O)O` (plate: PM8), the “respiration area under curve” value is reported as 1800 (inactive).
In the case of `CC[C@H](C)[C@H](NC(=O)[C@@H](N)C(C)C)C(=O)O` (plate: PM7), the “respiration area under curve” value is reported as 842 (inactive).
For `NC(N)=NCCC[C@H](N)C(=O)N[C@@H](CCC(=O)O)C(=O)O` (plate: PM6), the “respiration area under curve” value was 8810 (active).
`C[C@H](N)C(=O)N[C@@H](CCC(=O)O)C(=O)O` (plate: PM6) was tested, and the “respiration area under curve” value was 3750 (active).
For `C[C@H](NC(=O)[C@@H](N)Cc1c[nH]c2ccccc12)C(=O)O` (plate: PM7), the “respiration area under curve” value was 744 (inactive).
With `CC[C@H](C)[C@H](NC(=O)CNC(=O)CN)C(=O)O` (plate: PM8) the “respiration area under curve” value was 1 (inactive).
With `O=C(O)[C@H](Cc1ccccc1)NC(=O)[C@@H]1CCCN1` (plate: PM7) the “respiration area under curve” value was 3470 (active).
For `CC[C@H](C)[C@H](NC(=O)[C@H](C)N)C(=O)O` (plate: PM8), the “respiration area under curve” value was 1150 (inactive).
For `CC[C@H](C)[C@H](NC(=O)[C@@H](N)CC(C)C)C(=O)O` (plate: PM6), the “respiration area under curve” value was 3260 (active).
In the case of `NC(CO)C(=O)NC(CCC(=O)O)C(=O)O` (stereo not given) (plate: PM8), the “respiration area under curve” value is reported as 0 (inactive).
`O=C(O)CNC(=O)[C@@H]1CCCN1` (plate: PM7) was tested, and the “respiration area under curve” value was 217 (inactive).
With `N[C@@H](CO)C(=O)N[C@@H](CC(=O)O)C(=O)O` (plate: PM8) the “respiration area under curve” value was 0 (inactive).
`NC(=O)CC[C@H](NC(=O)[C@@H](N)CO)C(=O)O` (plate: PM8) was tested, and the “respiration area under curve” value was 558 (inactive).
With `N[C@@H](Cc1ccc(O)cc1)C(=O)NCC(=O)O` (plate: PM7) the “respiration area under curve” value was 3760 (active).
For `C[C@H](O)[C@@H](NC(=O)CN)C(=O)O` (plate: PM8), the “respiration area under curve” value was 0 (inactive).
`NCC(=O)N[C@@H](Cc1c[nH]c2ccccc12)C(=O)O` (plate: PM6) was tested, and the “respiration area under curve” value was 0 (inactive).
With `N[C@@H](CC(=O)O)C(=O)N[C@@H](Cc1c[nH]c2ccccc12)C(=O)O` (plate: PM6) the “respiration area under curve” value was 1260 (inactive).
With `NCC(=O)N[C@H](CO)C(=O)O` (plate: PM8) the “respiration area under curve” value was 0 (inactive).
In the case of `N[C@@H](CC(=O)O)C(=O)N[C@@H](Cc1ccccc1)C(=O)O` (plate: PM6), the “respiration area under curve” value is reported as 15.5 (inactive).
With `NC(N)=NCCC[C@H](N)C(=O)N[C@@H](Cc1ccccc1)C(=O)O` (plate: PM6) the “respiration area under curve” value was 8100 (active).
In the case of `CC[C@H](C)[C@H](N)C(=O)N[C@@H](CC(C)C)C(=O)O` (plate: PM8), the “respiration area under curve” value is reported as 924 (inactive).
For `CC(C)C[C@H](N)C(=O)NCC(=O)NCC(=O)O` (plate: PM8), the “respiration area under curve” value was 5290 (active).
With `CC(C)[C@H](NC(=O)CN)C(=O)O` (plate: PM6) the “respiration area under curve” value was 124 (inactive).
For `NC(=O)C[C@H](NC(=O)[C@@H]1CCCN1)C(=O)O` (plate: PM8), the “respiration area under curve” value was 5910 (active).
For `NCC(=O)NCC(=O)NCC(=O)O` (plate: PM8), the “respiration area under curve” value was 5.75 (inactive).
With `N[C@@H](Cc1c[nH]c2ccccc12)C(=O)N[C@@H](Cc1c[nH]c2ccccc12)C(=O)O` (plate: PM7) the “respiration area under curve” value was 436 (inactive).
In the case of `NC(N)=NCCC[C@H](N)C(=O)N[C@@H](Cc1c[nH]c2ccccc12)C(=O)O` (plate: PM6), the “respiration area under curve” value is reported as 7640 (active).
In the case of `NCC(=O)N[C@@H](CC(=O)O)C(=O)O` (plate: PM8), the “respiration area under curve” value is reported as 6.75 (inactive).
In the case of `CC(C)C[C@H](NC(=O)[C@@H](N)CCCN=C(N)N)C(=O)O` (plate: PM6), the “respiration area under curve” value is reported as 8090 (active).
With `CC[C@H](C)[C@H](N)C(=O)N[C@@H](Cc1ccccc1)C(=O)O` (plate: PM6) the “respiration area under curve” value was 52.2 (inactive).
For `N[C@@H](Cc1ccccc1)C(=O)NCC(=O)O` (plate: PM7), the “respiration area under curve” value was 872 (inactive).
With `C[C@H](NC(=O)[C@@H]1CCCN1)C(=O)O` (plate: PM7) the “respiration area under curve” value was 103 (inactive).
